From PubChem BioAssay AID1578 (Sanford-Burnham Center for Chemical Genomics, 2009)
Among all 290,000 compounds or so, about 3,000 (1%) were called active. For the sample, actives were picked, then their nearest neighbours and some compounds at random. A number with no mark means an inactive call. Cut-off read from the data, not from the text of the source: active = inhibition mostly above about 36% (no sharp cut-off); inactive = mostly below about 34%.

Experiment: inhibition of NOD1-driven NF-kB reporter – cell-based, luminescence, uHTS, primary screen (AID 1578);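 note: HEK-293T reporter cells stimulated with the NOD1 agonist gamma-tri-DAP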
Settings: NOD1-driven NF-kB luciferase reporter cells, at 4 µM, hits give high values

Row | Structure (SMILES) | inhibition
1 | CCN(CC)c1nc2c(c(=O)[nH]c(=O)n2C)n1CCCc1ccccc1 | -13.8%
2 | COC(=O)c1c(-c2ccccc2)csc1N1C(=O)Nc2ccccc2N1O | 37.8% (active)
3 | COc1ccc(OC)c(NC(=O)Cc2c(C(=O)O)n(C)c3ccccc23)c1 | -25.2%
4 | COc1ccc(S(=O)(=O)NCc2ccccc2)cc1 | 9.2%
5 | Cc1c(Cl)c(C(=O)N2CCCc3ccccc32)nn1C | 0.6%
6 | Cc1ccccc1OCC(=O)Nc1cccc(C(=O)O)c1 | 92% (active)
7 | Cc1ccc(NC(=S)N=Nc2c(O)[nH]c3ccccc23)cc1 | 50.7% (active)
8 | CC(=O)c1c(C)oc2c1C(=O)c1ccccc1C2=O | 79.5% (active)
9 | COCCNC(=O)C(C)N1c2cccc3cccc(c23)S1(=O)=O (centres undefined) | -37.7%
10 | CCN1C(=O)/C(=c2\o/c(=C3\C=Cc4ccccc4N3CC)c(=O)n2CC)SC1=S | 4.4%
11 | CC(C)CC(=O)c1c[nH]c(C(=O)O)c1 | -16.9%
12 | CN(Cc1ccccc1)C(=O)CCC(=O)N(C)Cc1ccccc1 | -41.2%
13 | Cc1ccc(C(=O)C(C)N2C(=O)NC(C)(c3ccccc3)C2=O)cc1 (centres undefined) | -36.5%
14 | Cc1cc(C)n(-c2nc3c(c(=O)[nH]c(=O)n3C)n2C(C)C)n1 | 5.7%
15 | COc1cc(/C=N/Nc2cccc3cccnc23)cc(OC)c1O | 50.8% (active)
16 | NC(=O)c1cc2ccccc2o/c1=N\NC(=O)c1ccc(F)cc1 | -3.2%
17 | S=C(Nc1ccccc1)N1CCOCCOCCN(C(=S)Nc2ccccc2)CCOCCOCC1 | -11%
18 | CC1CN(C(=O)CN2C(=O)c3ccccc3C2=O)CC(C)O1 (centres undefined) | -11.2%
19 | Cc1[nH]oc(=O)c1N=Nc1c(Cl)cccc1Cl | -17%
20 | CC(OC(=O)c1ccco1)C(=O)Nc1ccc(Cl)cn1 (centres undefined) | -26.7%
21 | O=C1C(Cl)=C(NCCCO)C(=O)c2ccccc21 | -20.7%
22 | Fc1ccc2[nH]c3c(N4CCN(Cc5ccc6c(c5)OCO6)CC4)ncnc3c2c1 | 58.2% (active)
23 | O=C(CSc1n[nH]c(-c2ccccc2)n1)Nc1ccc(F)cc1F | -6.2%
24 | CCN(CC)S(=O)(=O)c1cc(NC(=O)CCCOc2ccc(C(C)=O)cc2)ccc1C | 6.3%
25 | COc1ccc(N=Nc2ccc(O)c3ncccc23)cc1 | 108% (active)

Row | Structure (SMILES) | inhibition
26 | COc1ccc(C(=O)N/N=C/c2ccc(OC)c(COc3ccc(F)cc3F)c2)cc1 | 38.8%
27 | C/C(=N/NC(=O)c1nnn(-c2nonc2N)c1-c1ccccc1)c1ccncc1 | -26.6%
28 | CC(O)CNc1ncnc2cc(-c3ccc(F)cc3)sc12 (centres undefined) | -11.1%
29 | Cc1cc(NC(=O)CSc2nccn2C)n(-c2ccccc2)n1 | -0.5%
30 | O=C(c1cnsn1)N1CCC(CO)(Cc2ccc(Cl)cc2)CC1 | -10.4%
31 | CN(c1ncnc(N)c1[N+](=O)[O-])C1CCS(=O)(=O)C1 (centres undefined) | 58% (active)
32 | CC1Cc2cc(S(=O)(=O)NCc3ccccc3)ccc2N1C(=O)C1CC1 (centres undefined) | -4.7%
33 | Cc1cccc2nc(CSc3ncccc3C(=O)O)cn12 | -32.8%
34 | OCCN1CCN(c2ncnc3ccc(Br)cc23)CC1 | 66.7% (active)
35 | CCSc1n[nH]c2nc3c(c(=O)n12)C1(CCCCC1)Cc1ccccc1-3 | -13.1%
36 | Oc1c(Cl)cc(Cl)cc1/C=N/NC(=S)NC1CC2C=CC1C2 (centres undefined) | 26.6%
37 | Cc1nc2sc(C(c3ccc(F)cc3)N3CCOCC3)c(O)n2n1 (centres undefined) | 0.4%
38 | COc1ccc(OC)c(/C=N\NC(=O)c2ccc(-c3ccccc3)cc2)c1 | -32%
39 | COc1ccc(-c2nnc(SCC(=O)c3cc(C)n(Cc4cccs4)c3C)o2)cc1 | -40.4%
40 | N#CCSc1nnc(-c2ccc3c(c2)OCO3)o1 | -37.8%
41 | COc1ccc(-c2csc3ncnc(Nc4ccc(O)cc4)c23)cc1 | 15.8%
42 | Cn1cc(Br)c(C(=O)n2cc(Br)cn2)n1 | -7.4%
43 | Cc1ccccc1CN1CCN(CC(=O)NCc2ccco2)C1=O | -14.9%
44 | CN1CCN(S(=O)(=O)c2cccc(C(=O)N(c3ccccn3)C3CCCCC3)c2)CC1 | -0.4%
45 | Oc1[nH]c(=S)sc1C=C1N=c2ccccc2=N1 | -5.9%
46 | O=C(NCC(O)c1ccc2ccccc2c1)c1c(F)cccc1F (centres undefined) | -2.4%
47 | CN(C)S(=O)(=O)c1ccc(Cl)c(NC(=O)COC(=O)CN2C(=O)C3CCCCC3C2=O)c1 (centres undefined) | -45.6%
48 | c1ccc2c(CCNc3ncnc4nc[nH]c34)c[nH]c2c1 | 20.4%
49 | COc1cc(OC)c(OC)cc1/C=C1\CCC(C2CCCC2)C1=O (centres undefined) | -28.9%
